The source of these data is PubChem BioAssay (EPA / NIEHS).

Results filed as inconclusive are left out. Activity calls are given as the source filed them. The calls were made as follows: active = hit-call score of the fitted dose curve at least 0.9, where 1 is the maximum; inconclusive = response in the unintended direction; inactive = score below 0.9.

For this test, the target named is human Peroxisome Proliferator-activated Receptor alpha (PPARa), PPARA (gene 5465) (UniProt Q07869). The test can be described thus: NVS_NR_hPPARa: NovaScreen (NVS) Nuclear Receptor Binding Assay for human Peroxisome Proliferator-activated Receptor alpha (PPARa) (AID 2283359).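 Also: activity means loss of TR-FRET signal versus DMSO baseline.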 How it is done: NVS_NR_hPPARa is a biochemical, single-readout assay that uses extracted gene-proteins in a cell-free assay. Measurements were taken 1 hour after chemical dosing in a 384-well plate.NVS_NR_hPPARa is one of one assay component(s) measured or calculated from the NVS_NR_hPPARa assay. It is designed to make measurements of fluorescent resonance energy transfer, a form of binding reporter, as detected with fluorescent resonance energy transfer signals by Time-Resolved Fluorescence Resonance Energy Transfer (TR-FRET) technology.Data from the assay component NVS_NR_hPPARa was analyzed into 1 assay endpoint. This assay endpoint, NVS_NR_hPPARa, was analyzed in the positive analysis fitting direction relative to DMSO as the negative control and baseline of activity. Using a type of binding reporter, loss-of-signal activity can be used to understand changes in the binding as they relate to the gene PPARA. Furthermore, this assay endpoint can be referred to as a primary readout, because the performed assay has only produced 1 assay endpoint. To generalize the intended target to other relatable targets, this assay endpoint is annotated to the nuclear receptor intended target family, where the subfamily is non-steroidal.
human Peroxisome Proliferator-activated Receptor alpha (PPARa), PPARA (gene 5465), sequence (Q07869 whole entry, looked up): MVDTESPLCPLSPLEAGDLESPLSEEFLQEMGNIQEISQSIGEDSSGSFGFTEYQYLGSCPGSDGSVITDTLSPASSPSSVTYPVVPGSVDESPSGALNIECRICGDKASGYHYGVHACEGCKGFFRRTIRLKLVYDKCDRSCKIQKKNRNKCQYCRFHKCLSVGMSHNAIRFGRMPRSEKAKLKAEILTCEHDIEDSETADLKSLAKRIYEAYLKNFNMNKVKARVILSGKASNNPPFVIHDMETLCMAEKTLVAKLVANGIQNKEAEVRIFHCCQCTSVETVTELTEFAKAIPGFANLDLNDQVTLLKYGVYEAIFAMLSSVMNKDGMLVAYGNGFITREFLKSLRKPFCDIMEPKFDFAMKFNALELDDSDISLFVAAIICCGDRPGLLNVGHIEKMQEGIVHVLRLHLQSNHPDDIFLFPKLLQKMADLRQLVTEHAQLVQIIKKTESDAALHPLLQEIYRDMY
Binding assays used specific radioligands (tritiated, iodinated) with non-radioactive competitive displacement ligands in agonist or antagonist protocols (as indicated) and various reference compounds and inhibitors to titrate specific binding to receptors and transporters. Most enzyme assays (CYPs, kinases, phosphatases, proteases, HDACs) used recombinant protein and specific substrates (fluorescence mostly, some colorimetric and radioactive) and inhibitors, followed by a biochemical separation of substrate and product. All assays for the biochemical HTS were initially run in duplicate at a single concentration (10 uM for CYP450 assays and 25 uM for all others). […] Each assay was run with positive and negative controls, and concurrent controls on every plate. The follow-up (secondary) screen tested active chemical-pairs in concentration series, as well as a few additional assays not tested in the primary screen, some selected negative inactives, and several cases re-run in the concentration series for confirmatory purposes.
As for `Oc1ccc2c(c1)OC[C@@H](N1CCC(O)(c3ccc(F)cc3)CC1)[C@H]2O`, the compound was classed as inactive.

Consider `CC(CO)OC(C)CO` (stereo not drawn) (tested in a mixture with another compound), for which the compound was classed as inactive.

Turning to `Cc1ccc(C(C)C)c(O)c1`, the compound was classed as inactive.

`O=c1c(O)c(-c2ccc(O)c(O)c2)oc2cc(O)cc(O)c12`: the compound was classed as inactive.

As for `CCCCOC(=O)CCCCCCCCC(=O)OCCCC`, the result was inactive.

For `CCOc1ccc2c(c1)C(C)=CC(C)(C)N2`, the compound was classed as inactive.

With `CCCCCCCCCCO`, the result was inactive.

Consider `Oc1ccc2ccccc2c1N=Nc1ccccc1`, for which the compound was called inactive.

On to `C=CCOC(=O)c1ccccc1C(=O)OCC=C`, for which the compound was called inactive.

Turning to `CC1=C(/C=C/C(C)=C/C=C/C(C)=C/CO)C(C)(C)CCC1`, the result was inactive.

With `CCCCCCCC=O`, the compound was classed as inactive.

As for `Cc1cc(NC(=O)C(=O)O)cc(C)c1Oc1ccc(O)c2c1CCC2`, the compound was classed as inactive.

Usually AC50 stands for the concentration giving half of the maximal activity seen. As for `CCCCCCCCCCCCCCCCCC(=O)O`, the AC50 is 608 nM (active).
